# Test results published in PubChem BioAssay.
# Active and inactive are the calls of the source. Rule as the data show it, unless noted: active = inhibition above about 80%; inactive = the rest.
# What was measured:
# [1] = growth inhibition, single agents and combos, HTB85, cell-based, BGB or cisplatin IC20 combos, synergistic combos for chromothripsis tumors (AID 1671453); details: HTB85 osteosarcoma cells, drug combinations, stronger effect = higher value;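 also: cells exposed for 96 hours before readout; 0% = vehicle DMSO and 100% = high DMSO killing control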
# [2] = growth inhibition, single agents and combos, CRL2098, cell-based, BGB or cisplatin IC20 combos, synergistic combos for chromothripsis tumors (AID 1671454); details: CRL2098 osteosarcoma cells, drug combinations, stronger effect = higher value;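 also: cells exposed for 96 h before readout; 0% = vehicle DMSO and 100% = killing by high DMSO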
# [3] = growth inhibition, single agents and combos, HD-MB03, cell-based, BGB or cisplatin IC20 combos, synergistic combos for chromothripsis tumors (AID 1671455; in the data active = inhibition above about 83%;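 also: 0% = vehicle DMSO and 100% = high DMSO as cytotoxic control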); details: HD-MB03 medulloblastoma cells, stronger effect = higher value
# [4] = growth inhibition, single agents and combos, UWB1.289, cell-based, BGB or cisplatin combos, synergistic combos for chromothripsis tumors (AID 1671456); details: UWB1.289 ovarian carcinoma cells, stronger effect = higher value;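 also: cells exposed to compound for four days; 0% = vehicle DMSO and 100% = killing by high DMSO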
# [5] = growth inhibition, single agents and combos, LFS_MB_2R, cell-based, cisplatin combos, synergistic combos for chromothripsis tumors (AID 1671457); details: LFS_MB_2R medulloblastoma cells, stronger effect = higher value;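 also: cells exposed to compound for four days before readout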
# [6] = growth inhibition, MDA-MB-436, cell-based, BGB or cisplatin combos, synergistic combos for chromothripsis tumors (AID 1671458; call rule not given here;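 also: cells exposed for 96 hours; 0% = vehicle DMSO and 100% = killing by high DMSO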); details: MDA-MB-436 breast carcinoma growth inhibition, drug combinations, stronger effect = higher value
# [7] = UWB1.289_BRCA1 ovarian cancer growth, cell-based, BGB or cisplatin combinations (AID 1671459); details: UWB1.289 BRCA1 ovarian carcinoma, drug combinations, stronger effect = higher value
# [8] = drug combination toxicity in non-malignant astrocytes – cell-based, BGB or cisplatin IC20 combos, cytotoxicity control for chromothriptic childhood tumor combination screen (AID 1671460); details: Human astrocytes, viability inhibition, drug combinations, at 0.5 µM, stronger effect = higher value;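 also: cells exposed to compounds for 96 hours before viability readout; 0% = vehicle and 100% = killing control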
# [9] = BT084 cell growth, single and combined drugs, ICGC_MB145, cisplatin and BGB IC40 combos (AID 1671461); details: BT084 medulloblastoma cells, drug combinations, stronger effect = higher value;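 also: cells exposed to drugs for 96 hours; 0% = vehicle DMSO and 100% = high DMSO full killing control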
# [10] = RCMB18 cell growth, single agent and combined, cisplatin and BGB IC40 combos (AID 1671462); details: RCMB18 medulloblastoma cells, stronger effect = higher value;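 also: cells exposed to compound for four days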
# [11] = CRL1545 cell growth, single agent and combined, cisplatin and BGB IC20 combos (AID 1671464); details: CRL1545 osteosarcoma cells, stronger effect = higher value;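 also: cells exposed to compound for 96 hours before readout; 0% = vehicle DMSO and 100% = high DMSO killing control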
# [12] = measured here: combination with cisplatin, at 0.5 µM
compound,measurement,setting,value
Cc1c(-c2cnccn2)ssc1=S,inhibition,"[1]; measured here: with BGB IC20, at 0.5 µM",-48%
same,inhibition,"[1]; measured here: with BGB IC20, at 5 µM",-29.8%
same,inhibition,"[1]; measured here: with cisplatin IC20, at 0.5 µM",-19.3%
same,inhibition,"[1]; measured here: with cisplatin IC20, at 5 µM",6.84%
same,inhibition,"[1]; single agent, at 5 µM",-28%
same,inhibition,[2]; at 0.5 µM,-91.2% (inactive)
same,inhibition,"[2]; measured here: combination with BGB at IC20, at 0.5 µM",-80.8%
same,inhibition,"[2]; measured here: combination with cisplatin at IC20, at 0.5 µM",-109%
same,inhibition,[3]; at 0.5 µM,-13% (inactive)
same,inhibition,"[3]; measured here: combo with BGB at IC20, at 0.5 µM",-1.23%
same,inhibition,"[3]; measured here: combo with cisplatin at IC20, at 0.5 µM",-23%
same,inhibition,[4]; at 0.5 µM,-15.7% (inactive)
same,inhibition,"[4]; measured here: inhibition with BGB combination, at 0.05 µM",-24.2%
same,inhibition,"[4]; measured here: inhibition with cisplatin combination, at 0.05 µM",3.36%
same,inhibition,[5]; at 0.5 µM,-15.7% (inactive)
same,inhibition,[5]; [12],-6.9%
same,inhibition,"[5]; measured here: combination with cisplatin, at 5 µM",-12.4%
same,inhibition,[6]; at 0.5 µM,-20.6% (inactive)
same,inhibition,"[6]; measured here: BGB combination, at 0.5 µM",-19.7%
same,inhibition,"[6]; measured here: BGB combination, at 5 µM",-36%
same,inhibition,"[6]; measured here: cisplatin combination, at 0.5 µM",-33%
same,inhibition,"[6]; measured here: cisplatin combination, at 5 µM",-12.1%
same,inhibition,"[7]; BGB combination, concentration series, at 5 µM",-4.42%
same,inhibition,[7]; at 0.5 µM,-14.9% (inactive)
same,inhibition,"[7]; cisplatin combination, concentration series, at 5 µM",-10.4%
same,inhibition,[8],0.12% (inactive)
same,inhibition,[8]; measured here: combo with BGB IC20,-4.93%
same,inhibition,[8]; measured here: combo with cisplatin IC20,-9.68%
same,inhibition,[9]; at 0.5 µM,-10.9% (inactive)
same,inhibition,"[9]; cisplatin combination, at 0.5 µM",-13.8%
same,inhibition,"[9]; cisplatin combination, at 5 µM",-45.9%
same,inhibition,"[9]; measured here: BGB IC40 combination 0.05 uM, at 0.05 µM",2.43%
same,inhibition,"[9]; single agent, at 5 µM",-13.6%
same,inhibition,[10]; at 0.5 µM,-21% (inactive)
same,inhibition,"[10]; cisplatin combo, at 5 µM",-46.1%
same,inhibition,"[10]; measured here: BGB IC40 combination, at 0.05 µM",-10.6%
same,inhibition,[10]; [12],-54.1%
same,inhibition,"[10]; single agent, at 5 µM",-29.2%
same,inhibition,[11]; at 0.5 µM,-60.7% (inactive)
same,inhibition,"[11]; measured here: with BGB IC20 combination, at 0.5 µM",-51%
same,inhibition,"[11]; measured here: with cisplatin IC20 combination, at 0.5 µM",-65.5%
same,inhibition,"[11]; single agent, at 0.05 µM",-3.94%
same,inhibition,"[11]; single agent, at 5 µM",-64.9%
